# Most compounds without a hit are left out; they make up all but 7.3% or so of the library.
# VACV Venus inh: qHTS for Stage-Specific Inhibitors of Vaccinia Orthopoxvirus: Venus Reporter Primary qHTS; Vaccinia virus Venus reporter expression, fluorescence; Potency, µM (series often up to 36.5 µM), inactives show at the highest dose activity change, negative = inhibition, most hits filed as inhibitors; 330,000 tested, 0.46% active; calls by dose curve; tested in A549 cells; also: potency is read from the fitted curve at half-maximal effect; nearly all actives have a fitted effect of over 30% in size
# HCV inh: qHTS Assay for Inhibitors of Hepatitis C Virus (HCV) | Huh7.5.1 HCVcc-Cre infection, luciferase reporter, 44 h | Potency, µM (top dose mostly 41.8 µM), for the others: at the top dose activity change, negative = inhibition, actives largely listed as inhibitors | 340,000 tested, 3.4% active | AID 651820, 2012; active = well fitted inhibition curve with a large enough effect; inconclusive = small, poorly fitted or top-dose-only effect, or another doubt; inactive = no such curve, though single readings can be large or run the other way; also: potency is read from the fitted curve at half-maximal effect
#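 Whole-lifecycle infectious HCVcc-Cre system; cells 1,000/well, compound then virus (~0.5 moi) added 4 h after plating, 44 h culture. Luciferase read 15 sec following 15 min substrate incubation, room temp.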
# HCMV inh: qHTS Assay for inhibitors of the human cytomegalovirus (HCMV) | HFF cells, HCMV-luciferase reporter, 72 h; stronger effect = lower value | activity change, negative = inhibition, % at 57.5 µM | 410,000 tested, 4.5% active; in the data active = activity change below about -60%; inconclusive = no clear call, values can overlap the other calls; inactive = above about -39%
#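 Steps: HFFs plated, 16 h 37C; compounds added; HCMV-luciferase added to MOI 1 PFU/cell; 72 h 37C; OneGlo reagent, 5 min room temperature; luminescence read, normalized to controls.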
# FMDV inh: High Throughput Screening for Foot and Mouth Disease Virus Antivirals; FMDV antiviral cell-based qHTS; Potency, µM (titrated, usually from 57.9 µM), inactives show at the top dose activity change, negative = inhibition, actives largely listed as inhibitors; 410,000 tested, 1.2% active; calls by dose curve; tested in HEK293T cells; also: read-out not given here; potency is read from the fitted curve at half-maximal effect; nearly all actives have a fitted effect of over 45% in size
# VACV mCherry inh: qHTS for Stage-Specific Inhibitors of Vaccinia Orthopoxvirus: mCherry Reporter Primary qHTS; Vaccinia virus mCherry reporter infection, fluorescence; Potency, µM (titrated, usually from 36.5 µM), inactives show at the top dose activity change, negative = inhibition, usual class: inhibitors; 310,000 tested, 0.63% active; AID 720579, 2013; calls by dose curve; tested in A549 cells; also: potency is read from the fitted curve at half-maximal effect; nearly all actives have a fitted effect of over 35% in size
# * marks the source's active call; other numbers are inactive results; i = inactive; ? = inconclusive; . = no result given; + = active, no number; [ ] = remark or other dose. % is scaled to controls: 0 for no effect and ±100 for the full control effect.
SMILES,VACV Venus inh,HCV inh,HCMV inh,FMDV inh,VACV mCherry inh
CCN(CC)S(=O)(=O)c1cc(NC(=O)CNc2cccc(S(=O)(=O)N3CCCC3)c2)ccc1C,?,0.562µM*,.,?,-26.3%
CCOC(=O)c1sc(NC(=O)CN2C(=O)NC3(CC(C)CC(C)(C)C3)C2=O)c(C(=O)OCC)c1C (stereo unspecified),-6.1%,4.8%,-19.5,-16.5%,-14.7%
COc1ccc(NC(=O)c2cc(-c3ccccc3)nc3c2cnn3C(C)C)cc1,.,-19.3%,-33.6,39.8µM*,.
C=CCN(C#N)c1nc(OC)nc(N2CCCC2)n1,-25.3%,?,13.6,-13.5%,-14.5%
Cc1cc(/C=C2/C(=O)NN(c3ccccc3)C2=O)c(C)n1-c1cccc(O)c1,-8.9%,?,?,44.7µM*,-8.7%
O=C1NC(=O)N(Cc2ccccc2)C(=O)/C1=C\C=C\c1ccco1,84.9%,-14.6%,-98.3*,25.1µM*,i
COc1ccc(Cl)cc1NC(=O)C1CCN(S(=O)(=O)c2ccc3c(c2)CCCN3C(=O)C2CCC2)CC1,-11.1%,.,-0.2,0.0%,-13.5%
CSc1cccc(NC(=O)/C=C/c2ccc(Cl)cc2)c1,.,12.6µM*,-18.1,-19.8%,.
Cc1ccccc1C(=O)N[C@H](C(=O)N1CCC[C@H]1C(=O)NCc1ccccc1)c1ccccc1,.,.,35.1,.,.
Cc1ccc2nc(SCC(=O)Nc3cc([N+](=O)[O-])ccc3F)[nH]c2c1,-25.2%,?,-91.1*,-29.7%,i
CCOc1ccc(C(=O)NCc2nnnn2-c2ccc(C)c(C)c2)cc1OCC,-16.9%,.,10.2,-16.3%,-15.9%
CCOc1cc(S(=O)(=O)n2cc(-c3ccc(F)cc3)c(N)n2)cc(OCC)c1OCC,?,6.31µM*,19.4,?,.
O=C(NNC(=S)NC1CCCCC1)c1ccc(Cl)s1,-13.7%,-0.9%,17.7,53.3%,-13.8%
COCc1cc(N2CCCCC2)nc(-c2ccccc2)n1,3.8%,5.62µM*,?,-8.3%,-0.5%
COc1cccc(C(=O)Nc2ccc(Cl)c(-c3nc4ccccc4[nH]3)c2)c1,?,.,-88.6*,?,-22.3%
Cc1cc(C(=O)CSc2nc(N)cc(=O)[nH]2)c(C)n1CCc1ccc(F)cc1,?,?,-81.6*,15.8µM*,i[1.46 µM]
COc1cccc(-c2nc(SCC(=O)NC3CCCC3)c(-c3ccc(F)cc3)[nH]2)c1,-14.3%,.,-22.1,-12.7%,-5.7%
Cc1cc(C(=O)N/N=C/c2c(C)[nH]n(-c3ccccc3)c2=O)n[nH]1,-6.8%,-2.6%,5.1,-14.0%,-21.9%
COc1ccc(Cl)cc1NC(=O)CSc1nc2c(oc3ccccc32)c(=O)n1Cc1ccco1,-0.8%,.,15.3,2.3%,i
COc1cccc(N2CCN(C(=O)C3CCCN(S(=O)(=O)c4ccc(Br)s4)C3)CC2)c1 (stereo unspecified),-16.0%,.,-24.4,17.8µM*,-26.7%
COc1ccccc1CNC(=O)COC(=O)c1cccc(S(=O)(=O)N2CCOCC2)c1,-1.9%,11.2µM*,-31.6,-6.5%,-10.0%
O=C(NCc1csc2ccccc12)Nc1cc(Cl)cc(Cl)c1,-17.4%,?,-62.4*,?,-27.8%
CCOc1cccc(C2c3[nH]c4ccccc4c3CCN2C(=O)CCc2ccccc2)c1 (stereo unspecified),-8.8%,.,-8.9,-25.1%,-1.9%
CN1/C(=C/C=C(C#N)C#N)C(C)(C)c2ccccc21,1.6%,-0.4%,-10.2,-17.9%,-9.2%
CC(C)C[C@@H](CN1CCCC1CN1C(=S)NC[C@@H]1Cc1ccc(O)cc1)N1C[C@H](Cc2ccc(O)cc2)N(CCc2ccccc2)C1=S (stereo partly specified),10µM*,-52.2%,-94.8*,0.0%,-3.1%
SMILES,VACV Venus inh,HCV inh,HCMV inh,FMDV inh,VACV mCherry inh
CC(=O)Nc1ccc(N2C(=O)c3cccc4c(O)ccc(c34)C2=O)cc1,272.2%,3.1%,?,-15.0%,i
CN(C)c1ccc(C=c2c3ccccc3n3c2c2ccccc2[n+]3C)cc1,?,8.91µM*,-97.6*,25.1µM*,?
COc1ccc(CCNC(=O)COc2ccc(N(C)S(=O)(=O)c3ccc(Cl)cc3)cc2)cc1,?,7.08µM*,-18.0,?,?
COc1cc(NC(=O)Cn2nc3c(cc2=O)CC(C)CC3)cc(OC)c1OC (stereo unspecified),-8.4%,.,3.5,-6.3%,-12.7%
CC(C)CNC(=O)c1cn(C2CCN(Cc3nc4ccccc4s3)CC2)nn1,0.0%,.,.,-9.6%,i
Cc1ccnc2ccc(Br)cc12,-2.6%,.,.,.,-9.6%
CC(=O)N1CCCc2cc(S(=O)(=O)N3CCCC(C(=O)N4CCN(c5ccccc5F)CC4)C3)ccc21 (stereo unspecified),-28.6%,.,?,15.8µM*,?
CCCSC1=C(C#N)C(c2cccs2)C(C(=O)Nc2ccccc2)=C(C)N1 (stereo unspecified),?,11.2µM*,?,-24.0%,.
C[C@]12C=CC(=O)C=C1CC[C@@H]1C2=CC[C@]2(C)[C@@H](C(=O)CN3CCN(c4cc(N5CCCC5)nc(N5CCCC5)n4)CC3)CC[C@@H]12,?,-16.7%,?,-3.6%,1µM*
CCN1C(=O)N/C(=C/c2cc(C)n(Cc3ccccc3)c2C)C1=O,.,10µM*,?,7.0%,.
CC(C)n1cc(CN2CCC(C(=O)Nc3ccc(Oc4ccccc4F)cc3)CC2)cn1,.,11.2µM*,?,-28.9%,.
CCOc1ccc(NC(=O)CNc2cccc(S(=O)(=O)N3CCCCCC3)c2)cc1OCC,.,11.2µM*,0.0,?,.
COc1cc(C(=O)NNC(=O)c2ccc3c(c2)OCCO3)cc(OC)c1OC,-7.0%,-2.0%,-12.4,3.7%,i
COc1ccc2c(c1)[C@@H](NS(C)(=O)=O)[C@H](C)[C@@H](c1ccccc1)N2Cc1cccc(F)c1,.,.,-8.8,.,.
O=C(c1cccc([N+](=O)[O-])c1)N1CCN(c2cccc(Cl)c2)CC1,-27.9%,?,5.7,?,i
Cc1ccc(S(=O)(=O)N(C)Cc2ccc(C(=O)N/N=C/c3ccc(OC(F)F)cc3OC(F)F)cc2)cc1,-23.2%,?,?,6.31µM*,-12.7%
CCNC(=O)N1CCC(c2nc3ccccc3s2)CC1,-19.1%,-24.2%,-6.3,-7.5%,-8.8%
Cc1[nH]n(-c2ccccc2)c(=O)c1/C=N/NC(=O)c1ccc(O)cc1O,.,6.1%,.,15.5%,.
Fc1cccc(CCN2CCNC[C@@H]2Cc2ccccc2)c1,-2.4%,?,-8.8,-6.8%,-4.0%
N#Cc1sc2nc3c(c(-c4ccco4)c2c1N)CCCC3,-15.0%,7.94µM*,?,?,-14.7%
COc1cccc(CNC(=O)c2cccc(S(=O)(=O)N3CCN(c4ccc(F)cc4)CC3)c2)c1,-19.3%,?,1.3,?,-25.8%
OCCN(CCO)CC(O)COc1ccc(C23CC4CC(CC(C4)C2)C3)cc1 (stereo unspecified),-22.0%,?,-62.0*,0.0%,-1.5%
CC(=O)c1ccc(NC(=O)CSc2nnc3ccc(-c4ccc(Cl)cc4)nn23)cc1,-13.1%,.,40.2,-3.2%,-3.8%
